# Assay outcomes from PubChem.
# Sampled rows, rich in hits. Any-hit rate of the full collection: about 5%.
# SENP7 inh: SENP7 protease inhibition; Q9BQF6; recombinant SENP7, Z-RLRGG-aminoluciferin luminescence, 40 min; inhibition, % at 5 µM; 330,000 tested, 1.5% active;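 active = inhibition above about 50% at the single test dose, limit read from the data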;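 also: plate controls were DMSO with enzyme for no effect and no enzyme buffer wells for full effect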
# SENP6 inh: inhibitors of human SENP6 protease; Recombinant SENP6 catalytic domain, aminoluciferin luminescence; inhibition, % at 10 µM; 330,000 tested, 1.8% active;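 active = inhibition above about 50% at the single tested dose, limit read from the data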;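 also: plate controls were DMSO wells with enzyme for no effect and DMSO wells lacking enzyme for full effect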
# SENP8 block-1: SENP8 protease inhibition | 330,000 tested, 1.2% active | Q96LD8 | inhibition, % at 10 µM | purified SENP8, Z-RLRGG-aminoluciferin cleavage, luminescence; in the data active = inhibition above about 50%
# EBI2 antag: antagonists of human EBI2 receptor. P32249. EBI2 beta-arrestin recruitment, luminescence, 7a,25-OHC stimulated. inhibition, % at 5 µM. 360,000 tested, 0.81% active. AID 651636; in the data active = inhibition above about 38%;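 also: enzyme fragment complementation signal reports receptor beta-arrestin coupling in cells; 0% = agonist plus DMSO wells and 100% = wells without agonist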
# SENP8 block-2: blocks human SENP8 cleavage of Nedd8 substrate; Q96LD8; inhibition, % at 20 µM; 360,000 tested, 0.64% active; recombinant SENP8, Nedd8 substrate fluorescence; in the data active = inhibition mostly above about 40%, no sharp cut-off; inactive = mostly below about 27%
# AHR act: activates the human aryl hydrocarbon receptor; AHR-responsive luciferase reporter cells, luminescence; activation, % at 5 µM; 320,000 tested, 2.5% active; AID 2796; in the data active = activation above about 47%;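 also: 0% = vehicle wells and 100% = reference agonist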
# Target sequence (P35869 whole entry, looked up): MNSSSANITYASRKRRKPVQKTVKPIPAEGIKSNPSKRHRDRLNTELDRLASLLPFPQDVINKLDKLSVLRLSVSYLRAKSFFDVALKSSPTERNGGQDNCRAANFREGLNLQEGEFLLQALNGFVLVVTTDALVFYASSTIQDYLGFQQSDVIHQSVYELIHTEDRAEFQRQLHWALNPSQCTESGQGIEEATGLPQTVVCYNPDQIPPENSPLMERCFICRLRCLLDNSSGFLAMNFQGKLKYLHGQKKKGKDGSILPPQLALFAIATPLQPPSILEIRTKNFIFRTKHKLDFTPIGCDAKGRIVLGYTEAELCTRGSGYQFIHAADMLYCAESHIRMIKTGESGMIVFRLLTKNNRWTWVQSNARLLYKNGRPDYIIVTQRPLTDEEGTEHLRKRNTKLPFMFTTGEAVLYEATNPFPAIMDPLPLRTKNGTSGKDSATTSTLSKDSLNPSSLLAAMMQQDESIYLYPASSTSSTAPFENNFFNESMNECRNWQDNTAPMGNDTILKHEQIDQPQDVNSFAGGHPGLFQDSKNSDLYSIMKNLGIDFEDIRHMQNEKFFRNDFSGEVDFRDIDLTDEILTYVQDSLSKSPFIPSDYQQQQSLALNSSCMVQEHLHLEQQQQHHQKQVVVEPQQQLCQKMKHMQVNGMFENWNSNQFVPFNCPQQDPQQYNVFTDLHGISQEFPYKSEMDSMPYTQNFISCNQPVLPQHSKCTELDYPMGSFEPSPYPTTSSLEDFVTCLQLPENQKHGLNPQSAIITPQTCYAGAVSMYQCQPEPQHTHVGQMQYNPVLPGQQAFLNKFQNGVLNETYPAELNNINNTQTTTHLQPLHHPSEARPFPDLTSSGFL
# SENP8 conf: confirmation of human SENP8 protease inhibitors | shares compounds with SENP7 inh | Recombinant SENP8, Z-RLRGG-aminoluciferin luminescence, 60 min | inhibition, % at 12.5 µM | 6,200 tested, 40% active | AID 488912;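 active = mean inhibition across replicates above about 50%, limit read from the data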
# SENP6 conf: human SENP6 inhibition, confirmed; shares compounds with SENP7 inh; recombinant SENP6, Z-RLRGG-aminoluciferin luminescence; inhibition, % at 12.5 µM; 6,200 tested, 58% active; AID 488915
# SENP7 confirm: confirmation of human SENP7 protease inhibitors | shares compounds with SENP7 inh | recombinant SENP7, Z-RLRGG-aminoluciferin luminescence, 40 min | inhibition, % at 12.5 µM | 6,200 tested, 69% active | AID 488917
# Casp3 SENP sel: inhibits human caspase-3 in SENP selectivity test; shares compounds with SENP7 inh; purified caspase-3, Z-DEVD-aminoluciferin luminescence, 60 min; inhibition, % at 12.5 µM; 6,200 tested, 60% active;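 active = mean inhibition above about 50%, limit read from the data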;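 also: plate controls were enzyme with DMSO for no effect and wells without caspase-3 for full effect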
# Luc interf: luminescence interference (SENP counter-screen) | shares compounds with SENP7 inh | Pre-incubated SENP8/Z-RLRGG-aminoluciferin, luciferase luminescence interference | inhibition, % at 12.5 µM | 6,200 tested, 39% active | AID 488919;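 active = mean inhibition above about 50% when retested at one dose, limit read from the data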;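 also: plate controls were DMSO wells with completed reaction for no effect and substrate without enzyme for full effect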
# * hit, by the source's call; / = no result given.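 The calls were made as follows, unless noted: active = mean inhibition above about 50% in the one-dose retest (limit read from the data); inactive = the rest.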
SMILES,SENP7 inh,SENP6 inh,SENP8 block-1,EBI2 antag,SENP8 block-2,AHR act,SENP8 conf,SENP6 conf,SENP7 confirm,Casp3 SENP sel,Luc interf
COc1ccc(C/C(N)=N/OC(=O)c2cccs2)cc1,0,-4,-3,-21,6,-3,/,/,/,/,/
O=C(CSc1ccc(-c2nc3ccccc3[nH]2)cn1)Nc1ccc(S(=O)(=O)NC2CC2)cc1,72*,85*,71*,4,-264,6,82*,48,98*,56*,86*
O=C(Nc1ccc2c(c1)OCCO2)c1ccccn1,89*,89*,82*,-6,2,9,89*,89*,100*,97*,92*
CC1(C(=O)NCc2cccc3ccccc23)CCN1Cc1cc2ccccc2o1 (configuration not stated),/,/,/,11,-2,/,/,/,/,/,/
O=C(NCCCN1CCOCC1)C(=O)NCc1ccco1,-1,-9,0,0,17,-1,/,/,/,/,/
COc1ccc2nc(NC(=O)CSc3cn[nH]n3)sc2c1,7,50*,11,-8,-5,18,31,28,65*,62*,60*
O=C(N/N=C/c1ccc(F)cc1)c1cc(-c2ccc3c(c2)OCO3)n[nH]1,1,-1,-2,-10,10,39,/,/,/,/,/
CC(=O)c1sc(Nc2nc3ccc(F)cc3s2)nc1C,30,81*,53*,1,-307,65*,12,72*,90*,48,13
O=C(Nc1ccccc1)Nc1ccccc1C(=O)NCc1ccccc1,52*,7,-4,15,-400,21,-2,-3,74*,34,6
CCOc1ccc(N/C(N)=N/c2nc(CSc3nnc(C)s3)cc(=O)[nH]2)cc1,0,55*,3,-12,25,7,-11,-8,-7,-3,-7
CC(C)=CC(=O)Nc1ccc(OCc2ccccc2)cc1,58*,73*,49,-6,1,2,35,49,76*,42,45
COCCCn1nnnc1SCC(=O)Nc1ccc2c(c1)OCCO2,-4,-6,-2,5,9,11,/,/,/,/,/
Cc1cc(C(=O)Nc2ccon2)c(C)o1,-9,-39,-10,0,1,-1,/,/,/,/,/
COC(=O)c1ccc(/C=C/c2ccc3cccc(OC(C)=O)c3n2)cc1,91*,95*,87*,11,-397,-1,79*,90*,98*,86*,7
COc1ccc(-c2cn3nc(C)c(C)nc3n2)cc1OC,4,1,1,-9,-164,3,/,/,/,/,/
Oc1ccc(F)cc1-c1cc(-c2ccc3c(c2)OCCO3)n[nH]1,75*,88*,84*,37,11,9,88*,88*,100*,59*,57*
CN(C)S(=O)(=O)c1cccc(C(=O)Nc2ccc3c(c2)CCC3)c1,-13,-22,-13,6,10,32,/,/,/,/,/
Nc1nc2ccccc2cc1C(=O)NCc1cccs1,/,/,/,-5,-401,/,/,/,/,/,/
Cc1cc(C(=O)NC(=S)Nc2cccc(NC(=O)C(C)C)c2)ccc1[N+](=O)[O-],77*,71*,56*,4,16,8,24,61*,95*,78*,51*
CCOc1cccc(/C=N/NC(=O)c2cccnc2)c1O,0,18,2,7,12,14,/,/,/,/,/
Cc1ccc(NC(=O)c2ccco2)cc1C,65*,67*,32,-3,21,7,50*,48,80*,73*,52*
COC(=O)c1cc(NC(=O)c2ccoc2C)cc(C(=O)OC)c1,0,-8,0,6,-8,5,/,/,/,/,/
COc1ccc2cc(-c3ccccc3)ncc2c1,98*,95*,92*,7,-194,22,79*,95*,96*,86*,33
CCOCc1nnc(NC(=O)COc2ccc3c(c2)OCO3)s1,5,0,2,-5,-1,26,/,/,/,/,/
O=C(COc1ccc(Br)cc1Cl)N1CCN(c2ncccn2)CC1,-10,-15,-14,0,-42,-1,/,/,/,/,/
SMILES,SENP7 inh,SENP6 inh,SENP8 block-1,EBI2 antag,SENP8 block-2,AHR act,SENP8 conf,SENP6 conf,SENP7 confirm,Casp3 SENP sel,Luc interf
O=C(CN1CCN(Cc2ccccc2Cl)C1=O)NCc1ccccn1,9,-20,4,29,20,0,/,/,/,/,/
COc1ccc(C(=O)Nc2c(C)csc2C(=O)O)cc1,1,1,3,-2,10,4,/,/,/,/,/
CCOC(=O)c1sc(NC(=O)c2sccc2C)cc1C,100*,99*,97*,17,-86,-10,100*,101*,104*,99*,97*
O=C(c1ccccc1)N1CCN(c2ccc([N+](=O)[O-])c(NCc3cccnc3)c2)CC1,-10,-24,-6,12,21,25,/,/,/,/,/
COc1cccc(-c2ccc(C3=CC(=O)CC(C)(C)C3=O)cc2)c1OC,/,/,/,15,20,/,/,/,/,/,/
Oc1ccccc1-c1cc(-c2ccc(F)cc2)n[nH]1,94*,94*,89*,7,5,74*,94*,94*,100*,72*,80*
CN(C)c1cccc(NC(=O)C2Cc3c(-c4cccnc4)ccnc3O2)c1 (configuration not stated),/,/,/,-1,11,/,/,/,/,/,/
CC(C)(C)c1ccc(OCC(=O)N2CCN(c3ncccn3)CC2)cc1,-4,-5,-1,9,-48,7,/,/,/,/,/
COc1ccc(OC)c(NC(=O)CCC(=O)Oc2ccc(C)cc2)c1,1,4,-4,-13,8,0,/,/,/,/,/
Cc1ccc(C2CC(c3ccccc3)=NN2c2ccccc2)o1 (configuration not stated),55*,43,7,18,-386,1,3,1,6,5,2
CC1=CC(=C(C#N)c2nc3ccccc3s2)C=C(C)N1CC1CCCO1 (configuration not stated),18,82*,26,8,34,25,-4,-5,-1,9,4
NC(=O)c1ccccc1OCc1nc2ccccc2s1,38,48,37,-8,-21,40,/,/,/,/,/
